# Compound activity: PubChem BioAssay, Sanford-Burnham Center for Chemical Genomics
# This is a sample that favours compounds with a hit; in the whole collection about 28% have one here.
# Mac1 fbg inh – blocks human CD11b/CD18 adhesion to fibrinogen. inhibition, % at 10 µM. P05107+P11215. K562 CD11b/CD18 adhesion to fibrinogen, ATPlite luminescence; Mn2+ added to activate the integrin. 0.54% of 93,000 active. AID 1497;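 active = primary inhibition of 50% or more at 10 µM, then 40% or more on retest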
# Mac1 fbg enh – enhancers of human CD11b/CD18 binding to fibrinogen. K562 CD11b/CD18 adhesion to fibrinogen, ATPlite luminescence. activation, % at 10 µM. 0.07% of 93,000 active;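 active = 10 µM primary screen giving 50% or more activity, confirmed by 40% or more on retest at that dose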
# CYP2C9 inh – human CYP2C9 inhibition. inhibition, % at 5 µM. CYP2C9 Supersomes, luciferin-H conversion, luminescence. AID 777. 20% of 96,000 active;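 active = blocking of liver enzyme CYP2C9 beyond about 50% at 5 µM, limit read from the data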
# Target sequence (P11712 whole entry, looked up): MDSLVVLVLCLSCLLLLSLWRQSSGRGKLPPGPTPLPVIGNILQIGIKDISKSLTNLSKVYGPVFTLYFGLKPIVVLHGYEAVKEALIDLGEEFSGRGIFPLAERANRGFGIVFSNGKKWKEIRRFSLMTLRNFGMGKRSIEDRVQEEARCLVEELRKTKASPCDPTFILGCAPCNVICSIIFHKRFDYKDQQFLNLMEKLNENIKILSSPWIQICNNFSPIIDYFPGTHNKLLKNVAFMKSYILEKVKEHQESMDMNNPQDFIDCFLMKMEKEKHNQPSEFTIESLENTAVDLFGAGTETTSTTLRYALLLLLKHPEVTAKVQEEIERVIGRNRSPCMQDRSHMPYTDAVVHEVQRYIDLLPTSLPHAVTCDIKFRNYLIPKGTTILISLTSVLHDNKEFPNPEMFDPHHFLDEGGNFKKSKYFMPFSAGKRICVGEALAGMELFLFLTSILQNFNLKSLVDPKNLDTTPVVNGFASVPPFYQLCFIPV
# CYP2C19 inh – human CYP2C19 inhibition | P33261 | CYP2C19 Supersomes, luciferin-H EGE luminescence, 30 min | inhibition, % at 5 µM | 21% of 96,000 active | AID 778;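 active = CYP2C19 inhibition above a set limit at 5 µM in the primary screen, cut at about 50% in these data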;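 note: plate controls were negative control wells for no effect and 2.5 mM tranylcypromine positive control for full effect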
# CYP2C19 activ – activators of human cytochrome P450 2C19. P33261. recombinant CYP2C19, luciferin-H EGE luminescence; hits give high values; 0 = fully inhibited enzyme, 1 = untreated enzyme. activation factor at 5 µM. 96,000 tested, under 10 active;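 active = activation factor of at least 2 at 5 µM in the primary screen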;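 note: 0 = wells with 2.5 mM tranylcypromine and 1 = vehicle-only wells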
# CYP2C9 act – activators of human CYP2C9; P11712; recombinant CYP2C9, luciferin-H conversion, luminescence; hits give high values; factor 1 = untreated enzyme, 0 = blocked; activation factor at 5 µM; 1.4% of 96,000 active; AID 1024;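 active = activation factor of 2 or more for CYP2C9 at a 5 µM dose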;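 note: 0 = sulfaphenazole-blocked wells and 1 = vehicle-only wells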
# Starred values were filed as active, the others as inactive; / = no result shown.
SMILES,Mac1 fbg inh,Mac1 fbg enh,CYP2C9 inh,CYP2C19 inh,CYP2C19 activ,CYP2C9 act
COC(=O)c1cccc(NC(=O)Cn2nnc3ccccc32)c1,10,1,96*,64*,0.4,0
O=c1cc(C(F)F)oc2c1ccc1ccccc12,-8,-2,-24,34,0.7,1.2
Nc1nnc(CC(c2ccccc2)c2ccccc2)s1,7,-3,20,85*,0.1,0.8
CCc1ccc(Nc2nnc(SCC(=O)Nc3cccnc3Cl)s2)cc1,-15,-3,/,/,/,/
O=C(CCn1c(=O)sc2ccccc21)Nc1nc2ccccc2s1,-6,7,80*,18,0.8,0.2
CC(C)Cn1c(-c2ccc(C#N)cc2)nc2c1c(=O)[nH]c(=O)n2CC(C)C,11,-1,-2,8,0.9,1
c1coc(C2Nc3ccccc3-c3nc4ccccc4n32)c1 (stereo not drawn),-4,2,91*,80*,0.2,0.1
CCOC(=O)Nc1nc2ccccc2s1,5,-2,29,-10,1.1,0.7
Cc1nn(Cc2ccccc2)c(N)c1C#N,-7,0,1,15,0.9,1
c1ccc(CCc2nn3c(-c4ccncc4)nnc3s2)cc1,8,0,54*,95*,0.1,0.5
COc1ccc(CC(=O)Nc2cc(C)on2)cc1OC,6,0,10,13,0.9,0.9
COc1ccc(CNC(=O)c2c(N)n(CCCN3CCOCC3)c3nc4ccccc4nc23)cc1,21,6,13,75*,0.3,0.9
CCCC(c1nnnn1C(C)(C)CC)N1CCN(C2CCCC2)CC1 (stereo not drawn),4,-1,35,60*,0.4,0.6
CCOC(=O)C1=C(C)N(C)C(C)=C(C(=O)OCC)C1c1ccccn1,-46,-1,86*,50*,0.5,0.1
CCOC(=O)c1c(C)[nH]c(C)c1C(=O)COC(=O)C1CCCN1S(=O)(=O)c1ccccc1F (stereo not drawn),-11,4,95*,100*,0,0.1
Nc1ccc(C(=O)OCC(=O)Nc2ccc([N+](=O)[O-])cc2C(F)(F)F)cc1,9,2,/,/,/,/
O=C(COc1cccc(-n2cnnn2)c1)N1CCOCC1,-7,2,5,-10,1.1,0.9
Cc1nn(-c2nc(-c3ccco3)cc(C(F)(F)F)n2)c(C)c1Br,-17,0,52*,16,0.8,0.5
O=C(O)c1n[nH]c2c1CCCC2,-22,-1,-108,5,1,2.1*
O=C(CN1N=C(c2ccc(Cl)cc2)CCC1=O)NCCN1CCc2ccccc2C1,32,1,/,/,/,/
COc1cc2c(cc1NC(=O)CSc1nnc(Cc3cccs3)n1C)oc1ccccc12,-8,0,57*,15,0.8,0.4
CCOc1ccc(CCNC(=O)Cn2c(-c3nonc3N)nc3ccccc32)cc1OCC,6,28,70*,45,0.6,0.3
CCOc1ccc2nc(SCC(=O)NC(=O)NCc3ccco3)[nH]c2c1,-12,0,10,-6,1.1,0.9
COc1ccccc1-n1c(SCC(N)=O)nnc1-c1ccccc1,-24,4,-2,10,0.9,1
O=C(CCc1ccc(S(=O)(=O)NC2CCCCC2)cc1)NCc1ccc(Cl)cc1,-1,-6,44,21,0.8,0.6
SMILES,Mac1 fbg inh,Mac1 fbg enh,CYP2C9 inh,CYP2C19 inh,CYP2C19 activ,CYP2C9 act
CC(=O)N1C(=O)CC(C)N(C(C)=O)c2ccc([N+](=O)[O-])cc21 (stereo not drawn),2,2,/,/,/,/
COc1ccc(OC)c(C2=Nn3c(nnc3-c3cc(OC)c(OC)c(OC)c3)SC2)c1,2,0,88*,60*,0.4,0.1
CC(=O)c1sc(NC(=O)c2ccco2)nc1-c1ccccc1,-3,0,19,-1,1,0.8
COc1ncnc2c1NC(=O)CS2,-11,0,0,5,1,1
CCOc1ccc(S(=O)(=O)Nc2ccccc2C(=O)N/N=C/c2c(OC)ccc3ccccc23)cc1,54,5,/,/,/,/
O=C(CNS(=O)(=O)/C=C/c1ccccc1)OCC(=O)N1CCC(Cc2ccccc2)CC1,9,-3,52*,24,0.8,0.5
COc1ccc2nc(SCC(=O)c3ccco3)[nH]c2c1,/,/,12,15,0.8,0.9
CCOC(=O)c1sc(NC(=O)Nc2ccc(Cl)cc2)nc1C,/,/,15,10,0.9,0.9
CN/S(=N/S(=O)(=O)c1ccccc1)c1ccc(C)cc1 (stereo not drawn),-7,-1,26,76*,0.2,0.7
COc1ccc(-c2cc(N)n(S(=O)(=O)c3ccc(F)cc3)n2)cc1OC,24,2,95*,70*,0.3,0
CC1CC(C)CN(CCCNC(=O)c2ccc3c(c2)NC(=O)C(N2CCCCC2)S3)C1 (stereo not drawn),-9,13,2,-6,1.1,1
Cn1nc(C(F)(F)F)c(/C=N/OC(=O)c2ccccc2Cl)c1SCc1ccc(Cl)cc1,/,/,77*,54*,0.5,0.2
CC1CCCN(C/C(O)=C(\C#N)c2nc3ccccc3[nH]2)C1 (stereo not drawn),0,3,-1,0,1,1
CCOC(=O)c1ccccc1NC(=O)C1COc2ccccc2O1 (stereo not drawn),-6,-2,31,87*,0.1,0.7
CC(=O)NC(=O)COC(=O)/C=C/c1c(C)nn(Cc2c(Cl)cccc2Cl)c1Cl,48,8,41,18,0.8,0.6
O=C(NNc1ccc([N+](=O)[O-])cc1)C12CC3CC(CC(C3)C1)C2,/,/,-6,8,0.9,1.1
COc1cc(/C=N/n2cnc3scc(-c4cccs4)c3c2=O)cc(OC)c1OC,5,23,/,/,/,/
O=C(OC(C(=O)NCc1cccs1)c1ccccc1Cl)c1ccco1 (stereo not drawn),4,-3,91*,88*,0.1,0.1
Cc1ccc(S(=O)(=O)N(CC(=O)N/N=C/c2ccco2)Cc2ccccc2)cc1,10,-3,42,36,0.6,0.6
CC(C)(C)n1nnnc1C(c1cccs1)N(Cc1ccccc1)Cc1cccnc1 (stereo not drawn),/,/,29,48,0.5,0.7
